Screening data from PubChem.
TWEAK Fn14 block – TWEAK-Fn14 signaling inhibition. 360,000 tested, 2% active. inhibition, % at 10 µM. TWEAK-stimulated Fn14 reporter cells, luciferase luminescence, 8 h; in the data active = inhibition above about 50%
CF NFkB inh – inhibitors of cystic fibrosis induced NF-kB; KKLEB NF-kB-GFP reporter, PAF-induced, GFP fluorescence overnight; inhibition, % at 5 µM; 360,000 tested, 0.86% active; AID 588850;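 active = at least 50% inhibition at 5 µM, scaled per plate between neutral and stimulator controls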;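 also: PAF is a Pseudomonas aeruginosa culture filtrate used as stimulus; plate controls were PAF-stimulated DMSO wells for no effect and unstimulated DMSO wells for full effect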
EWS-Fli block – EWS/Fli transcriptional activity inhibition. inhibition, % at 12.6 µM. A673 NR0B1-luciferase reporter, viability-normalised. 350,000 tested, 0.67% active;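 active = mean inhibition of at least 50% after viability correction, with every replicate also passing that limit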;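 also: firefly luciferase signal divided by Alamar Blue viability fluorescence both relative to DMSO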
KKLEB tox – counter-screen for CF NF-kB inhibitors: cytotoxicity; activity change (cytotoxicity), % at 5 µM; AID 602141; KKLEB CF airway cells viability, ATPlite luminescence, overnight; stronger effect = lower value; cells stimulated with P. aeruginosa culture filtrate; 360,000 tested, 0.36% active;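 active = corrected activity change at or below -50% at 5 µM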
TROY signal inh – TROY signaling inhibition | 360,000 tested, 0.98% active | AID 1347056 | Q293 LMP1-TROYcd NF-kB luciferase reporter, 4 h | inhibition, % at 10 µM;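 active = compounds whose plate-normalised and pattern-corrected inhibition of the luciferase reporter signal at the single screening dose is 50% or more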
LGR2 antag – Drosophila LGR2 receptor signaling inhibition | inhibition, % at 9.99 µM | HEK293 LGR2, CRE-luciferase, bursicon-stimulated, 4 h | 380,000 tested, 0.35% active | AID 720647;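 active = drop in luminescence signal, shown as inhibition above about 50% in the replicate tests, limit read from the data, passing the limit was not always enough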;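 also: agonist challenge used bursicon conditioned medium at about half maximal strength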
Numbers without * were called inactive; . = no result shown; ! = not confirmed by another sample. The list is not random: actives were taken first. Their share in the collection is about 2.6%.

SMILES	TWEAK Fn14 block	CF NFkB inh	EWS-Fli block	KKLEB tox	TROY signal inh	LGR2 antag
O=C1/C(=C/N(C(=O)c2ccco2)c2ccc(Br)cc2)Sc2ccccc21	86.8*	-13.5	.	-9.6	65.1*	.
CCCC(=O)Nc1ccc(S(=O)(=O)Nc2cc(C)nc(C)n2)cc1	-22.6	3.4	.	-4.3	-4.6	-5.4
CCOC(=O)c1c(-n2cnnn2)sc2c1CCCC2	-10.4	8.5	2.5	-4.8	-3.5	-44.7
CO[C@@H]1CN(C)C(=O)c2cc(NC(=O)Nc3cc(F)ccc3F)ccc2OC[C@@H](C)N(C(=O)c2ccccn2)C[C@@H]1C	.	.	-10.9	.	.	-12.0
Cc1ccc(-c2nnc(Sc3nc4ccccc4o3)c3ccccc23)cc1	38.0	35.1	.	-14.7	-36.7	.
Cc1ccc(N/C(N)=N/c2nc(C)cc(N3CCCCC3)n2)c(C)c1	5.4	20.0	25.8	-21.6	61.4*	67.3*
CN(C)c1ccc(/C=N/N=C/c2ccccc2O)cc1	59.0*	0.7	.	7.9	47.6	56.1*
CC(=O)N1/C(=C/c2ccc(N(C)C)cc2)C(=O)c2ccccc21	86.1*	48.1	29.3	-12.2	66.5*	75.0*
CC=Cc1ccc2n(c1=O)C[C@H]1[C@H](CO)[C@@H](C(=O)NCCC)N(CCC(F)(F)F)[C@@H]21 (mixture of isomers)	.	.	-3.3	.	.	-9.2
CCCCSc1nc2c(cc1C#N)CCC2	-10.3	2.4	.	-3.5	-43.1	-14.6
CSc1nnc(NC(=O)c2nc(S(=O)(=O)Cc3ccccc3F)ncc2Cl)s1	97.2*	95.2*	28.2	-78.9*	7.3	-9.6
OC[C@@H]1[C@@H](c2ccccc2)C2(CN(CC3CCOCC3)C2)N1Cc1cncnc1	.	.	-4.7	.	.	0.1
Oc1c(Cl)cc(Cl)cc1C=Nc1ccc2c(c1)OCCO2	75.2*	6.0	.	3.1	62.9*	.
CNC(=S)Nc1ccc(-c2nc3ccc(C)cc3s2)cc1	49.0	-75.1	-7.5	0.5	13.3	53.5*
COc1ccccc1N1CCN(C(=O)CSc2nc3ccccc3[nH]2)CC1	-8.5	7.0	-2.7	1.1	39.0	-15.6
Cc1ccccc1NCc1ccccc1O	13.8	-3.5	.	-11.1	10.4	.
C[C@H]1CCCCO[C@@H](CN(C)C(=O)Nc2ccc(F)cc2)[C@@H](C)CN([C@@H](C)CO)C(=O)c2cc(NC(=O)C3CCCCC3)ccc2O1	.	.	19.2	.	.	65.6*
CCC(=O)Nc1ccc2c(c1)C(=O)N(C)C[C@H](OC)[C@@H](C)CN(C(=O)c1cccnc1)[C@H](C)CO2	.	.	-8.2	.	.	.
COc1ccc(S(=O)(=O)Nc2ccc3c(c2)C(=O)N([C@@H](C)CO)C[C@H](C)[C@@H](CN(C)S(=O)(=O)c2ccc(OC)cc2)O3)cc1	.	.	-2.9	.	.	6.8
Cc1sc(NC(=O)c2sc3nc4c(C)cccc4cc3c2N)c(C#N)c1C	15.9	-19.8	.	1.1	9.6	.
O=C(CCl)N(c1ccccc1)C1CCS(=O)(=O)C1 (stereo unspecified)	52.9*	9.1	.	-2.2	4.7	-14.3
N#C[C@@H]1[C@H](c2ccc(C#Cc3cccc(F)c3)cc2)[C@@H](CO)N1C(=O)C1CCC1	.	.	15.4	.	.	71.8*
CC(=O)OCC(=O)C1(O)CCC2C3CCC4=CC(=O)CCC4(C)C3(F)C(O)CC21C (stereo unspecified)	3.0	74.8*	6.0	35.6	18.6	7.8
CCOc1cc(C=C(C(=O)OC)C(=O)OC)ccc1OCc1ccc([N+](=O)[O-])cc1	82.6*	30.8	.	-2.3	52.2*	.
C/C(N)=C(/C#N)C(=O)CSc1nnc(-c2ccc3c(c2)OCO3)o1	83.0*	-6.3	44.0	0.2	44.8	7.9
SMILES	TWEAK Fn14 block	CF NFkB inh	EWS-Fli block	KKLEB tox	TROY signal inh	LGR2 antag
Cn1nc(C(F)(F)F)c2cc(C(=O)Nc3ccc(C(F)(F)F)cc3)sc21	40.6	27.7	8.1	-6.9	51.2*	24.4
CSc1ccc(NC(=O)Nc2cc(C)ccn2)cc1	69.3*	-0.5	52.0*	-13.8	33.6	58.3*
C[C@@H]1CN([C@H](C)CO)C(=O)c2cc(NC(=O)C3CC3)ccc2O[C@@H]1CN(C)Cc1ccncc1	.	.	-2.0	.	.	3.9
CCOc1ccccc1NC(=O)/C(C#N)=C/c1c(C)nn(-c2ccc(F)cc2)c1Cl	-39.7	24.5	0.0	-17.8	4.8	-9.4
C#CC(=O)N(c1ccc(OC)c(OC)c1)C(C(=O)NC1CCCC1)c1cccs1 (stereo unspecified)	60.7*	101.3*	45.2	-99.5*	10.8	101.3*
CCOc1cc(/C=C2\CN(C)C/C(=C\c3ccc(O)c(OCC)c3)C2=O)ccc1O	103.5*	63.3*	52.6*	-9.3	28.2	3.5
CN1CCC(NCCC(c2ccc(F)cc2)c2ccc(Cl)cc2)CC1 (stereo unspecified)	-51.0	7.5	55.1*	-4.2	-54.0	-8.4
COc1ccc(C2C(O)C(c3c[nH]c4ccccc34)=NN2C(=O)CCl)cc1 (stereo unspecified)	94.2*	97.8*	62.2*	-88.9*	-26.3	22.8
O=C(Nc1ccccc1)Nc1cccc(C(F)(F)F)c1	-0.1	4.0	-101.3	4.3	-38.0	-49.8
CN(C)c1ccc(/C=N/Nc2cccc(C(=O)O)c2)cc1	-13.9	13.7	3.8	2.0	-59.7	86.8*
COCC(=O)N1C[C@@H]2[C@H](c3ccccc31)[C@H](CO)N2Cc1ccccc1	.	.	-7.5	.	.	3.7
COc1ccc(OCc2cccc(C(=O)Nn3cc([N+](=O)[O-])cn3)c2)cc1	-8.0	1.9	.	-9.6	-25.5	98.9*
C/C=C/c1ccc(C2[C@H]3CNC[C@@H]2N3Cc2ccc(OC)cc2)cc1 (stereo partly specified)	.	.	1.2	.	.	-9.2
COc1ccccc1NC(=O)N1C[C@@H]2N[C@H](C1)C2c1ccc(-c2cccc(C#N)c2)cc1 (stereo partly specified)	.	.	52.9*!	.	.	-26.0
CCc1ccc(C(=O)Cn2ncc(Cl)c(Cl)c2=O)cc1	79.1*	84.5*	.	-68.0*	11.3	.
C[C@H](CO)N1C[C@H](C)[C@H](CN(C)S(=O)(=O)c2cn(C)cn2)Oc2ncc(C#CC(C)(C)O)cc2C1=O	.	.	-0.6	.	.	-2.0
CC(=O)c1cccc(NC(=O)c2cccc3c(-c4cccnc4)coc23)c1	58.0*	-34.4	17.2	-0.5	33.6	27.4
CCc1ccc(-c2nc(CN3CCC(C(=O)N4CCN(c5ccccc5)CC4)CC3)c(C)o2)cc1	94.5*	18.3	.	-20.9	26.7	.
CC(C)(C)c1ccc(OCC(=O)NNC(=S)NC(=O)c2ccco2)c(Br)c1	-42.2	58.4*	.	-78.2*	1.8	0.8
COc1ccc2c3c(n(C)c2c1)[C@H](CO)N(CC1CC1)CC31CN(C(=O)c2ccccc2)C1	.	.	6.9	.	.	-17.7
COc1ccc(S(=O)(=O)Nc2ccc3c(c2)C(=O)N([C@@H](C)CO)C[C@@H](C)[C@H](CN(C)Cc2ccc(Oc4ccccc4)cc2)O3)cc1	.	.	27.9	.	.	-14.2
CO/N=C/NC(=O)N1OC[C@@H]2COc3ccc4ccccc4c3[C@@H]21	-9.2	8.8	.	4.2	11.4	-7.0
CCc1ccc(/C=C2/SC(=S)N(CCCC(=O)Nc3ccccc3C(=O)O)C2=O)cc1	32.8	11.9	.	3.6	74.7*	2.9
